{"source": "PubChem BioAssay (NCATS)", "note": "Values without a mark were called inactive. Inconclusive results are not listed. Active and inactive are the calls of the source. Calls follow the shape of the dose curve; as a rule, active = well fitted curve in the direction sought with a large enough effect; inconclusive = small, poorly fitted or top-dose-only effect, or another doubt; inactive = no such curve, though single readings can be large; an effect the other way counts as inactive or inconclusive.", "data": [{"tested_on": "not listed separately", "assay": "KB-3-1 P-gp reporter qHTS against the NCATS DSHEA and TCM libraries (AID 1919975); also: 0% is about no effect", "details": "KB-3-1 parental cells, CellTiter-Glo luminescence viability, 72 h; series mostly up to 26.1 µM; activity change, negative = inhibition: at the top concentration", "method_in_brief": "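KB-3-1 parental line, 1536-well qHTS: cells seeded, ~4 h attachment, pintool compound addition, ~72 h at 37C, then CellTiter-Glo, 30 min RT, luminescence. Concentration-response format.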", "units": {"activity change, negative = inhibition": "%"}, "values": [{"compound": "COc1cc2c(cc1O)CC1c3c(cc(O)c(OC)c3-2)CCN1C", "note": "(stereo not drawn); as to activity change, negative = inhibition: 0% is about no effect;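 as to activity, negative = inhibition: 0% = DMSO vehicle and full inhibition = artemisinin control; nearly all actives have a fitted effect of over 60% in size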", "activity change, negative = inhibition": -10.8}, {"compound": "C=CCc1ccc2c(c1)OCO2", "activity change, negative = inhibition": -9.62}, {"compound": "COc1ccc2c(c1O)-c1c(OC)c(OC)cc3c1[C@H](C2)N(C)CC3", "activity change, negative = inhibition": 6.74}]}, {"tested_on": "not listed separately", "assay": "KB-8-5-11 P-gp reporter qHTS against the NCATS DSHEA and TCM libraries (AID 1919977); also: 0% is about no effect", "details": "KB-8-5-11 cells; series mostly up to 26.1 µM; activity change, negative = inhibition: at the top concentration", "method_in_brief": "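KB-8-5-11, 500 cells/well, DMEM/10% FBS without colchicine; 4 h attach; cpd titrations, 72 h, 37C/5% CO2; CellTiter-Glo, 30 min RT, luminescence.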", "units": {"activity change, negative = inhibition": "%"}, "values": [{"compound": "COc1cc2c(cc1O)CC1c3c(cc(O)c(OC)c3-2)CCN1C", "note": "(stereo not drawn)", "activity change, negative = inhibition": -14.1}, {"compound": "C=CCc1ccc2c(c1)OCO2", "activity change, negative = inhibition": 9.51}, {"compound": "COc1ccc2c(c1O)-c1c(OC)c(OC)cc3c1[C@H](C2)N(C)CC3", "activity change, negative = inhibition": -18}]}, {"tested_on": "not listed separately", "assay": "qHTS Counterscreen for compound interference against the NCATS DSHEA and TCM libraries (AID 1919978); also: % of control where 0% means no effect", "details": "firefly luciferase detection reagent interference, luminescence", "method_in_brief": "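Compounds, titrated from 19.5 nM to 39.8 uM final, were pinned onto 1 uM D-luciferin or plain 100 mM potassium phosphate. After 15 min at room temperature, luciferin detection reagent was added for 30 min before the luminescence read.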", "units": {"max response": "%"}, "values": [{"compound": "COc1cc2c(cc1O)CC1c3c(cc(O)c(OC)c3-2)CCN1C", "note": "(stereo not drawn)", "max response": 0.642}, {"compound": "C=CCc1ccc2c(c1)OCO2", "max response": 0.591}, {"compound": "COc1ccc2c(c1O)-c1c(OC)c(OC)cc3c1[C@H](C2)N(C)CC3", "max response": 1.18}]}, {"tested_on": "not listed separately", "assay": "Dual reporter qHTS for agonist of Pregnane X Receptor (hPXR) against the NCATS DSHEA and TCM libraries: Fluorescence readout (AID 1920058); also: 0% is about no effect", "details": "PXR dual reporter cells; series mostly up to 40 µM; activation: at the top concentration", "method_in_brief": "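Fluorescence read-out for cell viability: CellTiter-Fluor, 1 h at 37 °C, Ex/Em 405/540 nm. This followed ~24 h treatment of hPXR-Luc HepG2 cells with substances in agonist mode.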", "units": {"activation": "%"}, "values": [{"compound": "COc1cc2c(cc1O)CC1c3c(cc(O)c(OC)c3-2)CCN1C", "note": "(stereo not drawn)", "activation": -36.6}, {"compound": "C=CCc1ccc2c(c1)OCO2", "activation": -4.9}, {"compound": "COc1ccc2c(c1O)-c1c(OC)c(OC)cc3c1[C@H](C2)N(C)CC3", "activation": -27.1}]}, {"target": "Nuclear receptor subfamily 1 group I member 2 (Homo sapiens) (UniProt O75469)", "sequence (O75469 whole entry, looked up)": "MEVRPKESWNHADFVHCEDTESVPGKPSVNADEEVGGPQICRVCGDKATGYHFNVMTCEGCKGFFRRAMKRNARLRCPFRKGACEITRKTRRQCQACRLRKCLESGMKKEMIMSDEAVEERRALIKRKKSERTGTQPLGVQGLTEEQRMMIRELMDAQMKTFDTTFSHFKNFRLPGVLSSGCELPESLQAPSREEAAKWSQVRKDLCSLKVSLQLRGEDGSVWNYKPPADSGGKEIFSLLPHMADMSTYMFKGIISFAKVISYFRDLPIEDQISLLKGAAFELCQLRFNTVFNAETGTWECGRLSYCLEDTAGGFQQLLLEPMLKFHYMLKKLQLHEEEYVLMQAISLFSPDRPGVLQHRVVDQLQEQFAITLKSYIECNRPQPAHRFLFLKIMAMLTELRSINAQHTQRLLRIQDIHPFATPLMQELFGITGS", "assay": "Dual reporter qHTS for antagonist of Pregnane X Receptor (hPXR) against the NCATS DSHEA and TCM libraries: Luminescence Readout (AID 1920060); also: 0% is about no effect", "details": "hPXR dual reporter cells, luciferase luminescence, antagonist mode; series mostly up to 40 µM; activity change, negative = inhibition: at the top concentration", "method_in_brief": "(§1)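 hPXR-Luc HepG2 cells exposed 24 h at 37 C to compounds with 2 uM rifampicin in antagonist mode; luciferase luminescence measured by ONE-Glo, with CellTiter-Fluor viability read beforehand.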", "units": {"activity change, negative = inhibition": "%"}, "values": [{"compound": "COc1cc2c(cc1O)CC1c3c(cc(O)c(OC)c3-2)CCN1C", "note": "(stereo not drawn)", "activity change, negative = inhibition": 137}, {"compound": "C=CCc1ccc2c(c1)OCO2", "activity change, negative = inhibition": -3.55}, {"compound": "COc1ccc2c(c1O)-c1c(OC)c(OC)cc3c1[C@H](C2)N(C)CC3", "activity change, negative = inhibition": 25.3}]}, {"tested_on": "not listed separately", "assay": "Dual reporter qHTS for antagonist of Pregnane X Receptor (hPXR) against the NCATS DSHEA and TCM libraries: Fluorescence Readout (AID 1920061)", "details": "PXR dual reporter cells, antagonist mode; series mostly up to 40 µM; activity change, negative = inhibition: at the top concentration", "method_in_brief": "as §1", "units": {"activity change, negative = inhibition": "%"}, "values": [{"compound": "COc1cc2c(cc1O)CC1c3c(cc(O)c(OC)c3-2)CCN1C", "note": "(stereo not drawn)", "activity change, negative = inhibition": -18.4}, {"compound": "C=CCc1ccc2c(c1)OCO2", "activity change, negative = inhibition": 5.34}, {"compound": "COc1ccc2c(c1O)-c1c(OC)c(OC)cc3c1[C@H](C2)N(C)CC3", "activity change, negative = inhibition": 1.9}]}, {"tested_on": "not listed separately", "assay": "qHTS profiling for inhibitors of Plasmodium falciparum proliferation (AID 504749)", "details": "P. falciparum in erythrocytes, SYBR Green DNA, 72 h; at 28.7 µM (top of the series); parasite line A", "method_in_brief": "(§2)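 In a 72 h erythrocytic culture (37 C, humidified, 5% CO2) at 2.5% hematocrit and 0.3% starting parasitemia, compounds were tested; SYBR Green I in detergent lysis buffer stained parasite DNA overnight.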", "units": {"activity, negative = inhibition": "%"}, "values": [{"compound": "C[N+]1([O-])[C@@H]2CC(OC(=O)[C@@H](CO)c3ccccc3)C[C@@H]1[C@H]1O[C@H]12", "note": "(stereo partly drawn)", "activity, negative = inhibition": 13.1}, {"compound": "C[C@]12CC[C@H](O)CC1=CCC1C2CC[C@]2(C)C(=O)CC[C@@H]12", "note": "(stereo partly drawn)", "activity, negative = inhibition": 7.06}, {"compound": "ClC1=C(Cl)C2(Cl)C3C4CC(C5OC45)C3C1(Cl)C2(Cl)Cl", "note": "(stereo not drawn)", "activity, negative = inhibition": -12.8}]}, {"tested_on": "not listed separately", "assay": "qHTS profiling for inhibitors of Plasmodium falciparum proliferation (AID 504749)", "details": "P. falciparum in erythrocytes, SYBR Green DNA, 72 h; at 28.7 µM (top of the series); parasite line B", "method_in_brief": "as §2", "units": {"activity, negative = inhibition": "%"}, "values": [{"compound": "C[N+]1([O-])[C@@H]2CC(OC(=O)[C@@H](CO)c3ccccc3)C[C@@H]1[C@H]1O[C@H]12", "note": "(stereo partly drawn)", "activity, negative = inhibition": 10.8}, {"compound": "C[C@]12CC[C@H](O)CC1=CCC1C2CC[C@]2(C)C(=O)CC[C@@H]12", "note": "(stereo partly drawn)", "activity, negative = inhibition": 19}, {"compound": "ClC1=C(Cl)C2(Cl)C3C4CC(C5OC45)C3C1(Cl)C2(Cl)Cl", "note": "(stereo not drawn)", "activity, negative = inhibition": -9.6}]}, {"tested_on": "3D7", "assay": "qHTS profiling for inhibitors of Plasmodium falciparum proliferation (AID 504749)", "details": "P. falciparum in erythrocytes, SYBR Green DNA, 72 h; series mostly up to 28.7 µM; activity, negative = inhibition: at the top concentration", "method_in_brief": "as §2", "values": [{"compound": "C[N+]1([O-])[C@@H]2CC(OC(=O)[C@@H](CO)c3ccccc3)C[C@@H]1[C@H]1O[C@H]12", "note": "(stereo partly drawn)", "Potency": "inactive"}, {"compound": "C[C@]12CC[C@H](O)CC1=CCC1C2CC[C@]2(C)C(=O)CC[C@@H]12", "note": "(stereo partly drawn)", "activity, negative = inhibition": "1.26%"}, {"compound": "ClC1=C(Cl)C2(Cl)C3C4CC(C5OC45)C3C1(Cl)C2(Cl)Cl", "note": "(stereo not drawn)", "activity, negative = inhibition": "-14.1%"}, {"compound": "CCNC[C@H](O)c1cccc(O)c1", "activity, negative = inhibition": "5.26% [at 12.8 µM]"}]}]}
